Compounds without any hit were thinned out: in the full panel of roughly 79,000, 15% have a hit. Unmarked numbers belong to inactive results. The source made the active and inactive calls. Cut-off read from the data, not from the text of the source: active = growth inhibition above about 70%; inactive = the rest.
How the values were obtained:
[1] = NCI Yeast Anticancer Drug Screen. Data for the rad50 strain (AID 155);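 note: 0% = growth of vehicle-only cultures of the same strain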; conditions: S. cerevisiae rad50 strain growth inhibition, hits give high values
Procedure, shortened: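 Yeast carrying a defined DNA repair defect were exposed to test compounds, and growth was compared with vehicle-treated controls to give percent inhibition.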

[2] = NCI Yeast Anticancer Drug Screen. Data for the mec2-1 strain (AID 157); conditions: S. cerevisiae mec2-1 strain, hits give high values
Procedure, shortened: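 Vehicle-treated cultures served as reference for growth inhibition of compound-exposed mec2-1 yeast.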

[3] = NCI Yeast Anticancer Drug Screen. Data for the sgs1 mgt1 strain (AID 161);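 note: 0% = growth of cultures given vehicle only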; conditions: S. cerevisiae sgs1 mgt1 strain, hits give high values
Procedure, shortened: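 Read-out: growth inhibition vs vehicle controls. Cells: mutant yeast strain deficient in DNA damage repair.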

[4] = NCI Yeast Anticancer Drug Screen. Data for the cln2 rad14 strain (AID 165);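 note: 0% = growth equal to vehicle treated cultures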; conditions: S. cerevisiae cln2 rad14 strain, hits give high values
Procedure, shortened: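 Each compound was tested on cln2 rad14 yeast. Inhibition of growth was calculated against vehicle-exposed controls.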

[5] = NCI Yeast Anticancer Drug Screen. Data for the bub3 strain (AID 167); conditions: S. cerevisiae bub3 mutant strain, hits give high values
Procedure, shortened: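 Compounds were applied to a genetically altered yeast strain carrying a cell-cycle control defect. Growth inhibition was scored against vehicle-treated controls.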

[6] = NCI Yeast Anticancer Drug Screen. Data for the mlh1 rad18 strain (AID 175); conditions: S. cerevisiae mlh1 rad18 strain growth inhibition, hits give high values
Procedure, shortened: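 Vehicle-treated cultures served as the reference for growth inhibition in a yeast strain carrying DNA damage repair alterations exposed to each compound.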

[7] = at 5.0 µM (retest, dose inferred, filed as 0.5)
[8] = at 50.0 µM (retest, dose inferred, filed as 5.0)

| Compound | growth inhibition [1, 7] | growth inhibition [1, 8] | growth inhibition ([1]; at 50.0 µM) | growth inhibition [2, 7] | growth inhibition [2, 8] | growth inhibition ([2]; at 50.0 µM) | growth inhibition [3, 7] | growth inhibition [3, 8] | growth inhibition ([3]; at 50.0 µM) | growth inhibition [4, 7] | growth inhibition [4, 8] | growth inhibition ([4]; at 50.0 µM) | growth inhibition [5, 7] | growth inhibition [5, 8] | growth inhibition ([5]; at 50.0 µM) | growth inhibition [6, 7] | growth inhibition [6, 8] | growth inhibition ([6]; at 50.0 µM) |
| --- | --- | --- | --- | --- | --- | --- | --- | --- | --- | --- | --- | --- | --- | --- | --- | --- | --- | --- |
| N#Cc1c(-c2ccc(Cl)c(Cl)c2)c(-c2ccc(Cl)c(Cl)c2)nn(CCO)c1=O | 73% (active) | 96% (active) | 97.8% (active) | 44% | 98% (active) | 97.6% (active) | 50% | 97% (active) | 97.5% (active) | 39% | 95% (active) | 96.8% (active) | 43% | 97% (active) | 96.3% (active) | 72% (active) | 96% (active) | 97.5% (active) |
| CCCCCCCCCCCCCC/C(=C/OCC[N+](C)(C)C)OC(C)=O (tested in a mixture with another compound) | 99% (active) | 99% (active) | 99.7% (active) | 99% (active) | 100% (active) | 99.8% (active) | 94% (active) | 100% (active) | 99.8% (active) | 99% (active) | 99% (active) | 99.3% (active) | 99% (active) | 99% (active) | 99.7% (active) | 98% (active) | 100% (active) | 99.7% (active) |
| N#CC1C(=O)NC(=O)C(C#N)C1c1ccc(Cl)c(Cl)c1 (stereo not given) | -1% | 42% | 89.2% (active) | -1% | 35% | 39.5% | 1% | 26% | 57.5% | -7% | -2% | 21.9% | -8% | 34% | 58.3% | -2% | 53% | 63.4% |
| CCN(C(C)=O)c1ccc2c(c1)Cc1ccccc1-2 | 3% | 96% (active) | 97.2% (active) | -3% | 97% (active) | 95.2% (active) | 5% | 97% (active) | 96.8% (active) | -2% | 96% (active) | 94.8% (active) | 11% | 96% (active) | 97.4% (active) | -10% | 97% (active) | 96.8% (active) |
| CC(=O)/C=N/Nc1ccccc1 | 15% | 20% | 42.1% | 3% | 7% | 3.5% | -9% | 11% | 33% | 0% | -8% | -9.5% | -1% | 3% | 7.2% | 14% | 32% | 58.6% |
| O=c1cccccc1[O-].O=c1cccccc1[O-].O=c1cccccc1[O-].[Nd+3] | 11% | 11% | 91.9% (active) | 20% | 20% | 91% (active) | 15% | 15% | 89.3% (active) | 3% | 3% | 80.9% (active) | 9% | 9% | 92.5% (active) | 13% | 13% | 87.2% (active) |
| Nc1ccc(N)c2c1C(=O)c1ccccc1C2=O | 32% | 72% (active) | 83.2% (active) | -1% | 11% | 11.7% | 2% | 14% | 24.6% | 3% | 3% | 6.9% | 0% | 24% | 31.3% | 5% | 22% | 50.6% |
| Cc1c(N=Nc2ccccc2Cl)c(-c2ccccc2)nn1C(=S)S | 16% | 90% (active) | 96.2% (active) | -1% | 91% (active) | 98.2% (active) | 4% | 95% (active) | 97.8% (active) | -2% | 92% (active) | 97.3% (active) | -3% | 85% (active) | 97.3% (active) | -2% | 93% (active) | 97.8% (active) |
| CC(=O)c1c2c(cc3c1CC1(C3)Cc3cc4c(c(C(=O)O)c3C1)CCC4)CCC2 (stereo not given) | 53% | 94% (active) | 84% (active) | 56% | 96% (active) | 79.8% (active) | 65% | 97% (active) | 89.6% (active) | 70% (active) | 95% (active) | 84.2% (active) | 63% | 95% (active) | 83.5% (active) | 73% (active) | 96% (active) | 83.4% (active) |
| C[C@]12C[C@@H](c3ccccc3)Nc3ccccc3N1C(c1ccccc1)=NO2 | -4% | 68% | 61% | 10% | 74% (active) | 74.8% (active) | -13% | 70% (active) | 81% (active) | 5% | 55% | 37.2% | -7% | 81% (active) | 62% | -19% | 75% (active) | 73.5% (active) |
